Reference: PubChem BioAssay (NCI)
About 83,000 compounds went through this panel and 20% of them were active in at least one assay; those are over-represented in the sample as a whole.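 Each cell line was grown in a 96-well plate and treated with one concentration of compound for 48 hours. Values below 10 were considered active.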 Values without a mark were called inactive. The source made the active and inactive calls.

Legend:
Experiment in all cases: NCI-60 one-dose screen, 48 h (100 = growth as untreated, 0 = no growth, -100 = all killed)
Details in all cases: 10 µM unless noted
SK-MEL-2 melanoma = system: SK-MEL-2 melanoma
EKVX NSCLC = system: EKVX NSCLC
SN12C renal = system: SN12C renal
UO-31 renal = system: UO-31 renal
TK-10 renal = system: TK-10 renal
ACHN renal = system: ACHN renal
CAKI-1 renal = system: CAKI-1 renal
A498 renal = system: A498 renal
CCRF-CEM leukemia = system: CCRF-CEM leukemia
MOLT-4 leukemia = system: MOLT-4 leukemia
SR leukemia = system: SR leukemia
RPMI-8226 leukemia = system: RPMI-8226 leukemia
OVCAR-8 ovarian = system: OVCAR-8 ovarian
OVCAR-5 ovarian = system: OVCAR-5 ovarian
OVCAR-4 ovarian = system: OVCAR-4 ovarian
SK-OV-3 ovarian = system: SK-OV-3 ovarian
IGROV1 ovarian = system: IGROV1 ovarian
OVCAR-3 ovarian = system: OVCAR-3 ovarian
HS 578T breast = system: HS 578T breast
NCI/ADR-RES ovarian = system: NCI/ADR-RES ovarian

SMILES	growth (SK-MEL-2 melanoma)	growth (EKVX NSCLC)	growth (SN12C renal)	growth (UO-31 renal)	growth (TK-10 renal)	growth (ACHN renal)	growth (CAKI-1 renal)	growth (A498 renal)	growth (CCRF-CEM leukemia)	growth (MOLT-4 leukemia)	growth (SR leukemia)	growth (RPMI-8226 leukemia)	growth (OVCAR-8 ovarian)	growth (OVCAR-5 ovarian)	growth (OVCAR-4 ovarian)	growth (SK-OV-3 ovarian)	growth (IGROV1 ovarian)	growth (OVCAR-3 ovarian)	growth (HS 578T breast)	growth (NCI/ADR-RES ovarian)
Nc1cccc(-c2nc3sccn3c2-c2ccnc(NCCNS(=O)(=O)c3ccc(C(F)(F)F)cc3)n2)c1	80.5%	67.2%	63%	15.8%	86.1%	33.9%	39.1%	34.1%	41.8%	45.6%	35.4%	61.7%	38.3%	90.5%	43.2%	53.5%	36.3%	53.4%	-15.1% (active)	71.5%
O=c1[nH]c(NCc2ccccc2)nc2nc(Nc3ccc(NC(=S)Nc4ccccc4)cc3)nc(-c3ccc(O)cc3O)c12	97.5%	63.2%	97.4%	78.5%	134%	103%	77.3%	101%	86.4%	77.4%	67.5%	90.8%	87.4%	111%	114%	97.9%	70.3%	111%	88.1%	
C=C[C@@H]1C[C@@H]2Cc3ccccc3N1O2	87.8%	99.5%	97.5%	102%	108%	110%	97.8%	107%	-50% (active)	28.9%	97.1%	85.5%	106%	97.4%	112%	114%	121%	121%	100%	106%
C=C(C)[C@@H]1CC[C@]2(C(=O)O)CC[C@]3(C)[C@H](CC[C@@H]4[C@@]5(C)C[C@@H](CC#Cc6ccc(C(F)(F)F)cc6)[C@H](O)C(C)(C)[C@@H]5CC[C@]43C)[C@@H]12	-27% (active)	24.3%	17.6%	41%	38.2%	31.2%	50%	-36.1% (active)	-2.71% (active)	4.32% (active)	15.6%	9.12% (active)	3.74% (active)	52%	1.55% (active)	36.2%	19.5%	-3.44% (active)	24.1%	76.1%
CN1CCN(CCCOc2ccc3nc(Nc4ccc(Cl)c(C(F)(F)F)c4)ccc3c2)CC1	89.9%	71.8%	63.9%	69.6%	75.9%	55.9%	83.8%	101%	17.6%	19.1%	2.08% (active)	18.1%	73.6%	72.1%	66.6%	91.4%	46.2%	59.3%	46%	62.8%
CCn1c2ccccc2c2cc(NC(=O)Nc3ccc([N+](=O)[O-])cc3C)ccc21	53%	62.3%	55.6%	23.6%	53.8%	31.9%	-4.18% (active)	65.7%	9.61% (active)	17.9%	-2.84% (active)	-21.4% (active)	49.9%	57.9%	44.2%	74.9%	43%	-2.64% (active)	52.7%	23.1%
Cc1c(C(=O)/C=C/c2csc3ccccc23)[n+](=O)c2ccccc2n1[O-]	95.3%	67.8%	78.7%	36.8%	76.5%	85%	17%	118%	51.9%	81.8%	13.5%	7.86% (active)	21.1%	94.5%	43.5%	76.4%	16.6%	-38.8% (active)	93.9%	22.5%
CCN(CC)CCOc1ccc(/C(=C(/C)c2ccccc2)c2ccc(OC(C)=O)cc2)cc1	121%	95.6%	93.6%	80.4%	111%	111%	90.8%	73.6%	94.3%	106%	112%	100%	112%	98.2%	100%	106%	105%	104%	95.2%	101%
CCCCCc1cc[n+](CC(=O)c2ccc([N+](=O)[O-])cc2)cc1	49.3%	72.8%	90.9%	72.1%	74.6%	103%	113%	101%	89.2%	100%	73.2%	45.1%	77%	109%	26.3%	93.9%	110%	58.8%	106%	110%
COc1ccc2[nH]c(=O)c(/C=N/Nc3nc(-c4ccccc4)cs3)c(O)c2c1	83.1%	53.8%	73.8%	42.5%	90.2%	48.6%	43.7%	94.9%	26.5%	35.2%	56.2%	70.6%	55.1%	85.6%	47.9%	76.8%	70.3%	24.2%	112%	37.7%
CCN(CC)CCCNc1nccc2ccc(Cl)cc12	114%	103%	99.6%	94.7%	99.8%	112%	108%	97.9%	93.1%	103%	94.3%	101%	94.8%	92%	108%	100%	118%	105%	109%	105%
CCCCCCCCCCCCCCCCCCNC(=O)[C@H]1CSC(c2ccc(OC)cc2O)N1 (stereo partly drawn)	75.6%	102%	14.3%	53.5%	94.7%	88.1%	89.8%	81.3%	6.93% (active)	17.3%	9.44% (active)	73.4%	12%	56%	84.6%	96.4%	60.1%	80.3%	55%	
COc1ccc(-c2nc(SCCC(C)C)nc(Nc3ccc(F)c(Cl)c3)c2C#N)cc1	120%	55.7%	56.7%	56.6%	62.6%	47.8%	75.5%	76.8%	71%	86.1%	57.3%	95.5%	65.8%	102%	-43.1% (active)	96%	60.3%	57.3%	65%	81.4%
Brc1cccc(-c2cc(-c3ccc4nccnc4c3)[nH]n2)c1	46.3% [25 µM]	16% [25 µM]	35.5% [25 µM]	38.8% [25 µM]	52.1% [25 µM]	39.6% [25 µM]	29.4% [25 µM]	-9.23% [25 µM] (active)	15.3% [25 µM]	30.2% [25 µM]	33.8% [25 µM]	20.3% [25 µM]	29.3% [25 µM]	38.2% [25 µM]	48.3% [25 µM]	33.2% [25 µM]	27.8% [25 µM]	4.18% [25 µM] (active)	13.7% [25 µM]	2.03% [25 µM] (active)
CCCCOc1ccc(/C=C2/SC(N3CCOCC3)=NC2=O)cc1OCC	102%	90.8%	85.2%	79.4%	116%	96%	84.8%	90.2%	90%	101%	89.5%	95.6%	103%	88.3%	87.6%	-16.1% (active)	89%	115%	104%	94.5%
